# From PMC4336329 (PLoS ONE, 2015)
# The campaign covered roughly 310,000 compounds. About 2,200 (0.71%) showed an effect of 50% or more. Effects have a minus sign here. The entries come from a sample that favours strong results as a whole.
# Biological target: human ether-à-go-go-related gene (hERG) potassium channel (human, UniProt Q12809)
# Experiment: primary screen, population patch clamp on CHO cells stably expressing hERG; higher = less effect of the substance
# Chain of human ether-à-go-go-related gene (hERG) potassium channel (Q12809 whole entry, looked up): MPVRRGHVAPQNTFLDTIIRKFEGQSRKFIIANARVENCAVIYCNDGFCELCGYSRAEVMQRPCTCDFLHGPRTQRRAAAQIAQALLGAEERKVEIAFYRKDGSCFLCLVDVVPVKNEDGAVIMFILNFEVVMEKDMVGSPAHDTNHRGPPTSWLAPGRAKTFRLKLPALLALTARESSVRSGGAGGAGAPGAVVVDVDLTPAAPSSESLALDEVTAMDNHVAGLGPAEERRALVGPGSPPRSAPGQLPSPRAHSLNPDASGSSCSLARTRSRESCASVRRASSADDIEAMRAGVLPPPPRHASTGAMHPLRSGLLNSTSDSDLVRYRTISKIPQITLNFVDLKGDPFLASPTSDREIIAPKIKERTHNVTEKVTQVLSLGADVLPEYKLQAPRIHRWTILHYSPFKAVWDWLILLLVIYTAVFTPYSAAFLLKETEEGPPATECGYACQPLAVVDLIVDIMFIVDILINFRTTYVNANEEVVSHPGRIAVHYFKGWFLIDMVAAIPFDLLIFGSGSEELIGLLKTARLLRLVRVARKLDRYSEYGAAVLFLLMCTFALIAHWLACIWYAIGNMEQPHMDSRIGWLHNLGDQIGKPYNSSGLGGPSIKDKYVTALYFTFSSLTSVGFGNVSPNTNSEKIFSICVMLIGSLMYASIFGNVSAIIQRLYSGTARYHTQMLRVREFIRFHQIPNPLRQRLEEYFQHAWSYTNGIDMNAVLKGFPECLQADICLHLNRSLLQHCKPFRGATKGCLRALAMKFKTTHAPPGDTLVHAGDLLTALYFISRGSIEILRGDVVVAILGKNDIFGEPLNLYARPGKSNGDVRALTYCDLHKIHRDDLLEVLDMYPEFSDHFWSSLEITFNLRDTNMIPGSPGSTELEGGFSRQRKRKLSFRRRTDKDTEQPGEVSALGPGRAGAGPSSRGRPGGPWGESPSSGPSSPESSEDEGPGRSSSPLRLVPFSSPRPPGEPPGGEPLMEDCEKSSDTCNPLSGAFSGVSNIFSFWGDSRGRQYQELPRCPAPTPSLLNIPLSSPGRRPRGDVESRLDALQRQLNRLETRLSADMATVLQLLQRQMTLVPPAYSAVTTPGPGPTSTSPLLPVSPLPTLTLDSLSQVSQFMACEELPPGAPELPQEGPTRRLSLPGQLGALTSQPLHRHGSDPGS
row,SMILES,"hERG current change (%, negative = inhibition) at 1uM"
1,CCOC(=O)C(=CNNc1c(C)csc1C(=O)OC)C(=O)OCC,16.7%
2,C=CC[n+]1c(/C=C2\C=Cc3cc(C)ccc3N2CC)ccc2ccccc21.[Br-],-92.1%
3,COc1ccc(-c2nn(-c3ccccc3)cc2/C=N/Nc2ccc3ccccc3n2)cc1OC,7.59%
4,COc1ccc(CCNC(=O)c2ccc3c(=O)n(Cc4ccco4)c(=S)[nH]c3c2)cc1OC,13.6%
5,CCN(CC)CCCNC(=O)c1cn(CC)c2ccc(S(=O)(=O)N(C)C3CCCCC3)cc2c1=O,-5.96%
6,O=C(NCc1ccccc1)/C(=C/c1ccc([N+](=O)[O-])cc1)NC(=O)c1ccco1,-31%
7,CC(C)n1cnc2c(NCc3ccccc3)nc(NCc3ccccc3)nc21,10.4%
8,COc1ccc(C(=O)NC2CC2)cc1OC1CCN(Cc2ccccc2F)CC1,-64.5%
9,O=c1ccc2cc3c([nH]c4ccc(Br)cc43)oc-2c1O,4.16%
10,O=C(CSc1nc2ccccc2c(=O)n1Cc1ccco1)NCc1ccco1,-40.8%
11,O=C(c1ccco1)N1CCN(C(=O)C2CC(c3ccc(F)cc3)=NO2)CC1 (stereo not shown),-59.7%
12,Cc1ccc(S(=O)(=O)N2CCC(C(=O)N3CCC3)CC2)cc1,11.3%
13,COc1ccc(C(=O)c2coc3ccc(O)c(CN4CCCC4)c23)cc1,-56.9%
14,COc1ccc(CCNC(=O)CCn2c(=O)c3ccccc3n(CC(=O)NCC3CCCO3)c2=O)cc1OC (stereo not shown),9.7%
15,Cn1nc([N+](=O)[O-])nc1Sc1nnnn1-c1ccc(C(=O)O)cc1,8.97%
16,Cc1cc(Cl)ccc1Oc1ncnc2oc(-c3ccccc3)cc12,6.84%
17,O=c1c2ccccc2cnn1Cc1nnc(-c2cccs2)o1,13.7%
18,C[n+]1c2n(c3ccccc31)N=C(c1ccc(Cl)cc1)CS2.[Br-],-51.9%
19,CCC(C)N(C)Cc1cccc(C2(O)CCN(S(=O)(=O)c3ccc(F)cc3)CC2)c1 (stereo not shown),-30.8%
20,CN(CC(=O)Nc1ccc(F)cc1)C(=O)Cn1nnc(-c2ccccc2)n1,7.23%
21,CC(NC(=O)c1ccc(S(=O)(=O)N(C)C)cc1)c1ccc(-n2ccnc2)cc1 (stereo not shown),-40.5%
22,CCOC(=O)C1(CCc2ccccc2)CCN(Cc2cccc3nccnc23)CC1,-19.3%
23,Cc1nnsc1C(=O)NNC(=O)c1cccc2ccccc12,9.5%
24,CCc1ccc(-c2nc(CN3CCCC(C(=O)NCCc4ccc(OC)c(OC)c4)C3)c(C)o2)cc1 (stereo not shown),-3.23%
25,CCOC(=O)c1c(N2CCN(c3ccccc3)CC2)cc(C)nc1C.O=C([O-])C(=O)[O-],-69%

row,SMILES,"hERG current change (%, negative = inhibition) at 1uM"
1,N/C(Cc1ccc([N+](=O)[O-])cc1)=N\OC(=O)c1ccc(Br)cc1,-3.44%
2,CCOc1ccc(CNC(=O)C2CCCN(c3nnc(C)c4c(C)n(-c5ccccc5)nc34)C2)cc1 (stereo not shown),8.87%
3,O=C(CN1CCN(C(=O)C2CCC2)CC1)Nc1ccc(F)cc1,-27.3%
4,COc1ccc(C2(C#N)CCC(=O)N2c2ccccc2)cc1 (stereo not shown),8.4%
5,Cc1ccc(NC(=S)/N=C(\N)Nc2nc(C)c3cc(C)c(C)cc3n2)cc1C,8.63%
6,CN1C(=O)C(=Cc2ccccc2OS(=O)(=O)c2ccccc2)C(=O)N(C)C1=O,9.02%
7,COc1ccc(Nc2nc(C)nc3c2nnn3Cc2ccccc2)cc1OC,4.84%
8,Brc1ccccc1OCCCCN1CCCCC1,-1.28%
9,Cc1ccc2oc(=O)c3cnn(CC(=O)N4CCCc5ccccc54)c3c2c1,4.39%
10,CCOC(=O)C1CCN(c2c(N3CCN(Cc4ccccc4)CC3)c(=O)c2=O)CC1,-66.6%
11,CC(C)CCn1nnnc1C(c1ccccc1)N1CCN(C)CC1 (stereo not shown),9.6%
12,O=[N+]([O-])c1cccc(/C=N/NC2=NCCCCC2)c1,-70.9%
13,CCCCCCCCCCOC(=O)Cn1c(COc2ccc(C)cc2)[n+](C)c2ccccc21.[Cl-],-56.5%
14,COc1ccc(Cl)cc1C(=O)Nc1ccccc1N1CCN(C(=O)C(C)C)CC1,-19.6%
15,Cc1ccc(CSc2nc3ccccc3c(=O)n2CCCC(=O)NCc2ccco2)cc1,1.62%
16,Cc1ccc(C)c(NC(=O)COC(=O)CNC(=O)c2ccccc2Cl)c1,9.98%
17,O=C(CNC(=O)/C(=C\c1ccc(Br)cc1)NC(=O)c1ccccc1)OCc1ccccc1,-48%
18,CCN(CC)CCCN(C(=O)c1ccco1)c1nc(-c2ccc(C)cc2)cs1.Cl,-90.2%
19,CSc1cccc(NC(=S)NCCCN2CCN(c3ccc(F)cc3)CC2)c1,-3.39%
20,CN(C)S(=O)(=O)c1cccc(-c2nnc(SCc3ccc4c(c3)OCCO4)o2)c1,-0.0123%
21,Cc1cn(COC/C=C/c2ccccc2)c(=O)[nH]c1=O,7.16%
22,CCN(CC)c1ccc(/C=N/NC(=O)CNC(=O)c2ccccn2)cc1,-7.85%
23,O=C(CNC(=O)c1ccc(Cl)cc1)OCC(=O)c1ccccc1,-0.984%
24,Cn1c(SCC(=O)Nc2cccc(F)c2)nnc1-c1cccnc1,-6.1%
25,Cl.OC(COCC1COc2ccccc2O1)CN1CCN(c2ccc(F)cc2)CC1 (stereo not shown),-57.6%

row,SMILES,"hERG current change (%, negative = inhibition) at 1uM"
1,CC(C)[C@@H](C(=O)NC1CCN(Cc2ccccc2)CC1)N1C(=O)N2CCc3c([nH]c4ccccc34)[C@@]2(C)C1=O,-4.75%
2,Cc1cccc(NC(=O)NC2(C(=O)NCc3ccco3)CCCCC2)c1,2.75%
3,O=C(O)C(=O)O.O=[N+]([O-])c1cccc(CN2CCN(Cc3ccc(Cl)cc3)CC2)c1,-27.2%
4,COc1cccc(OCC(=O)N2CCC3(CC2)CC(=O)c2ccccc2O3)c1,-5.23%
5,Cc1cccn2c(=O)c3cc(C(=O)NC4CCCC4)c(=N)n(CCc4ccccc4)c3nc12,-33.8%
6,Cc1ccc(S(=O)(=O)N/N=C/c2cc(Br)c(C)o2)cc1,8.23%
7,CCCCCCCCCCOC(=O)Cn1c(COc2ccccc2C)[n+](C)c2ccccc21.[Cl-],-18%
8,O=C(NCCCNC(=O)c1ccc(-c2cccc(Cl)c2)o1)c1cnccn1,-12.5%
9,CN(C)S(=O)(=O)N1CCN(c2ccccc2)CC1,-0.132%
10,CN1CCN(CCCN(Cc2ccco2)C(=S)Nc2ccc(Cl)cc2)CC1,-53.8%
11,CC(C)N1CCN(Cc2cccn2-c2nccs2)CC1CCO (stereo not shown),11.5%
12,Oc1ccc2ccccc2c1Br,12.1%
13,COc1ccc(NC(=S)N(CCCN2CCCCC2)Cc2cccs2)cc1,-50.1%
14,Cc1cccc(NC(=O)CSc2nnnn2C)n1,12.6%
15,CCCCN(C)CCNC(=O)CN1C(=O)CSc2ccc(S(=O)(=O)N3CCCCC3)cc21,-6.21%
16,COc1ccc(NC(=O)N2CCN(c3ccc([N+](=O)[O-])cc3)CC2)cc1,-14.2%
17,Cn1cc(S(=O)(=O)N2CCC(C(N)=O)CC2)c(=O)n(C)c1=O,11%
18,C=CC(=O)NC(C)(C)CCN1CCOCC1,8.55%
19,COc1ccc(CC2(CO)CCN(Cc3cccc4nccnc34)CC2)cc1,-53%
20,COc1ccc(CCN(C)CC(O)COc2c(C)ccc(C)c2C)cc1OC (stereo not shown),-68.7%
21,CCN(CC(=O)NCc1ccc(F)cc1)Cc1nc2cc(Cl)ccc2c(=O)[nH]1,-52.5%
22,COc1cccc(/C=C/C(=O)OCC(=O)NC2CC2)c1,10.5%
23,O=C(CCn1c(=O)c2ccccc2n(Cc2cccnc2)c1=O)NCc1ccc2c(c1)OCO2,9.51%
24,Cc1ccc(CN2CCN(Cc3nc4ccccc4nc3C)CC2CCO)cc1 (stereo not shown),-65.3%
25,CCOC(=O)c1c(NC(=O)C2C3C=CC(C3)C2C(=O)O)sc2c1CC(C)(C)OC2 (stereo not shown),2.99%

row,SMILES,"hERG current change (%, negative = inhibition) at 1uM"
1,Cc1ccc(N2C(=O)/C(=C/N3CCN(C(=O)c4ccco4)CC3)C(=O)NC2=S)cc1C,1.67%
2,N#Cc1ccc(CN2CCN(C(=O)CC(NC(=O)c3ccccc3)c3ccccc3)CC2)cc1 (stereo not shown),-84.7%
3,COc1ccc(CCNC(=O)C2(C)CCC(=O)N2Cc2ccc(F)cc2Cl)cc1OC (stereo not shown),16.2%
4,CCCCCC(=O)Nc1ccc(N2CCN(CC)CC2)c(Cl)c1,-55.6%
5,CCOc1ccc(C(=O)N2CCN(c3ccccc3)CC2)cc1OCC,1.55%
6,Cc1c(C(=O)OC2CCCCC2)sc2nc[nH]c(=O)c12,16%
7,COCC(C)n1c(C)cc(C(=O)CSc2nnnn2C2CCCC2)c1C (stereo not shown),5.12%
8,Cc1ccc([N+](=O)[O-])c(OCCCN2CCC(Cc3ccccc3)CC2)c1.O=C(O)C(=O)O,-95.8%
9,Nc1nccnc1C(=O)N/N=C/c1ccco1,13.2%
10,COCCn1c(C)cc(C(=O)CSc2nncn2-c2ccccc2)c1C,8.85%
11,O=c1c2ccccc2ncn1-c1ccc2c(c1)OCCO2,2.75%
12,CN1CCN(CC(O)COC(c2ccc(Cl)cc2)c2ccc(Cl)cc2)CC1.Cl (stereo not shown),-47.8%
13,Cc1ccc(C(C)C)c(OCC(=O)N2CCN(c3ncccn3)CC2)c1,10%
14,COc1ccc2nc(NC(=O)c3ccoc3C)sc2c1,17.6%
15,Cl.O=C(NCCN1CCCC1)c1ccc(Br)cc1,3.38%
16,COC(=O)c1ccc(CSc2nnc(Nc3cccc(OC)c3)s2)o1,10.7%
17,O=C(Nc1ccccc1N1CCCCC1)c1ccccc1F,-5.76%
18,COc1ccc(F)cc1C(=O)C1CCCN(Cc2ccc(O)cc2)C1 (stereo not shown),-25.1%
19,Cc1cc(=O)[nH]c2ccc(S(=O)(=O)NC3CCCCC3)cc12,7.42%
20,CCn1c(CC(=O)Nc2ccccc2)nnc1SCC(=O)NC1CCCC1,5.86%
21,COc1ccc(CCn2c(=N)c(C(=O)NC3CCCC3)cc3c(=O)n4ccccc4nc32)cc1,-89.2%
22,C[n+]1c2n(c3ccccc31)N=C(c1ccccc1)CS2.[Br-],-17.3%
